Reference: PubChem BioAssay (NCI)
This is part of a sample that, as a whole, favours compounds with a hit. Of some 83,000 tested, about 20% had one in any assay.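 Interpretation: 100, growth as untreated; towards 0, rising growth inhibition; 0, no net growth; 0 to -100, cell death. Compounds scoring below 10 were considered active.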 Unmarked numbers belong to inactive results. Activity calls are given as the source filed them.

Tested on: OVCAR-4 ovarian
Experiment: NCI-60 one-dose screen, 48 h (100 = growth as untreated, 0 = no growth, -100 = all killed)
Settings: 10 µM

| SMILES | growth |
| --- | --- |
| O=c1cc(-c2ccccc2)oc2c(O)c(O)ccc12 | 61.6% |
| COc1c(C(C)=O)c(OCCCCOc2c(C(C)=O)c(OC)c3ccoc3c2OC)c(OC)c2occc12 | 59.2% |
| CNc1cc(C(=O)O)nc(NC)n1 | 97.6% |
| O=[N+]([O-])c1cc([N+](=O)[O-])c(NN=C(c2ccc(O)cc2)c2ccc(O)cc2)cc1Cl | -47.7% (active) |
| NC(=O)c1c(NC(=O)COC(=O)Cc2ccccc2F)sc2c1CCC2 | 114% |
| CCCCOC(=O)c1c(C)[nH]c(/C=C2\N=C(c3ccc[nH]3)C=C2OC)c1C | 3.84% (active) |
| CC(C)[N+](C)(C)CC(O)COc1cccc2ccccc12 (configuration not stated) | 116% |
| CCCCCCCCCCCCNC(=S)N/N=C/c1ccccc1O | 65.2% |
| COCc1nc2ccccc2[nH]1 | 106% |
| CCCCCCCCCCCCCCNC(=O)Nc1ccc(Cl)c(Cl)c1 | 24.7% |
| CCN(CC)CCSC(=O)C(O)(c1ccccc1)C1CCCC1 (configuration not stated) | 119% |
| C=C1C(=O)O[C@H]2[C@H]1CC/C(COC(=O)NCc1ccc(Cn3c(=O)sn(-c4ccc(Cl)cc4)c3=O)cc1)=C\CC[C@@]1(C)O[C@@H]21 | 54.2% |
| CCOC(=O)c1c[nH]c2cc(OCC3CC3)c(OCC3CC3)cc2c1=O | 118% |
| Cc1cc(NN=C(c2ccc(O)cc2)c2ccc(O)cc2)c([N+](=O)[O-])cc1[N+](=O)[O-] | 52.6% |
| Nc1nnc(CSc2nnc3n(Cc4ccccc4)c(=O)c4c5c(sc4n23)CCCC5)s1 | 98.8% |
| N#Cc1c(Cl)nc(SCC2CO2)nc1-c1ccccc1 (configuration not stated) | 103% |
| O=C(C[n+]1ccn(CC(OCc2ccc(Cl)cc2Cl)c2ccc(Cl)cc2Cl)c1)c1ccc(F)cc1 (configuration not stated) | -96.2% (active) |
| O=C(O)CSCc1nnc2n(Cc3ccccc3)c(=O)c3c4c(sc3n12)CCCC4 | 95.6% |
| COc1ccc(OC)c([N+](=O)[O-])c1C(=O)CNC(C)=O | 103% |
| COc1ccc2c3ccnc(C(F)(F)F)c3n(CCCCN)c2c1 | 74.6% |

Tested on: SK-OV-3 ovarian
Experiment: as above
Settings: 10 µM unless noted

| SMILES | growth |
| --- | --- |
| Nc1nc(SCc2cccc([N+](=O)[O-])c2)c2[nH]cnc2n1 | 109% |
| N/C(=N\c1nc2ccccc2[nH]1)NC(=O)Cc1cccc2ccccc12 | 92.5% |
| O=C1NC(=O)c2cc([N+](=O)[O-])cc3cccc1c23 | 106% |
| COc1ccc(C2CC(c3cc(OC)c(OC)c(OC)c3)=NN2C(C)=O)cc1OCC(=O)Nc1nc2ccc(C(F)(F)F)cc2s1 (configuration not stated) | 97% |
| O=C(N/N=C/c1ccc([N+](=O)[O-])cc1)c1ccc(Br)o1 | 79.3% |
| O=C(NCc1ccccc1)C(Cl)Cl | 101% |
| COc1cc2c(c(OC)c1OC)-c1ccc(NNC(N)=S)c(=O)cc1[C@@H](NC(C)=O)CC2 | 7.84% (active) |
| CC(C)OC(=O)Nc1cc(F)c(F)cc1F | 100% |
| Nc1cc(C(=O)O)[nH]c(=S)n1 | 115% |
| COc1ccc(OC)c(NC=O)c1 | 110% |
| ClC1=C(Cl)C(Cl)=C(Cl)C1=Cc1ccccc1 | 38.8% |
| O=C(O)c1cc([N+](=O)[O-])ccc1Br | 113% |
| COC(=O)c1cc2c(=O)[nH]cc3c2c(n1)CCC3 | 100% |
| CCN=C1C=CC(=C(c2ccc(N(CC)CC)cc2)c2ccc(N(CC)CC)cc2)c2ccccc21 | -70.2% (active) |
| O=c1[nH]c(CN2CCN(c3cccc(Cl)c3)CC2)nc2cc(Cl)ccc12 | 82.1% |
| c1ccc2c(c1)CN(CCCN1CCOCC1)C2 | 102% |
| Nc1cc(NN=C(c2ccc(O)cc2)c2ccc(O)cc2)c([N+](=O)[O-])cc1[N+](=O)[O-] | -44.4% (active) |
| O=c1cc(-c2ccccc2)oc2c(O)c(O)ccc12 | 76.7% |
| COc1c(C(C)=O)c(OCCCCOc2c(C(C)=O)c(OC)c3ccoc3c2OC)c(OC)c2occc12 | 105% |

| SMILES | growth |
| --- | --- |
| CNc1cc(C(=O)O)nc(NC)n1 | 109% |
| O=[N+]([O-])c1cc([N+](=O)[O-])c(NN=C(c2ccc(O)cc2)c2ccc(O)cc2)cc1Cl | 99.5% |
| NC(=O)c1c(NC(=O)COC(=O)Cc2ccccc2F)sc2c1CCC2 | 104% |
| CCCCOC(=O)c1c(C)[nH]c(/C=C2\N=C(c3ccc[nH]3)C=C2OC)c1C | 34.7% |
| CC(C)[N+](C)(C)CC(O)COc1cccc2ccccc12 (configuration not stated) | 110% |
| CCCCCCCCCCCCNC(=S)N/N=C/c1ccccc1O | 102% |
| COCc1nc2ccccc2[nH]1 | 101% |
| CCCCCCCCCCCCCCNC(=O)Nc1ccc(Cl)c(Cl)c1 | 73% |
| CCN(CC)CCSC(=O)C(O)(c1ccccc1)C1CCCC1 (configuration not stated) | 113% |
| C=C1C(=O)O[C@H]2[C@H]1CC/C(COC(=O)NCc1ccc(Cn3c(=O)sn(-c4ccc(Cl)cc4)c3=O)cc1)=C\CC[C@@]1(C)O[C@@H]21 | 107% |
| CCOC(=O)c1c[nH]c2cc(OCC3CC3)c(OCC3CC3)cc2c1=O | 110% |
| Cc1cc(NN=C(c2ccc(O)cc2)c2ccc(O)cc2)c([N+](=O)[O-])cc1[N+](=O)[O-] | 73.5% |
| Nc1nnc(CSc2nnc3n(Cc4ccccc4)c(=O)c4c5c(sc4n23)CCCC5)s1 | 42.7% |
| N#Cc1c(Cl)nc(SCC2CO2)nc1-c1ccccc1 (configuration not stated) | 70.2% |
| O=C(C[n+]1ccn(CC(OCc2ccc(Cl)cc2Cl)c2ccc(Cl)cc2Cl)c1)c1ccc(F)cc1 (configuration not stated) | 26.3% |
| O=C(O)CSCc1nnc2n(Cc3ccccc3)c(=O)c3c4c(sc3n12)CCCC4 | 106% |
| COc1ccc(OC)c([N+](=O)[O-])c1C(=O)CNC(C)=O | 105% |
| COc1ccc2c3ccnc(C(F)(F)F)c3n(CCCCN)c2c1 | 53.3% |
